Laboratory results: the supplement of paper PMC10849652
The full data set covers some 7,900 targets. This sample favours those with a hit. About 0.6% of all pairs of compound and target were hits.

Legend:
Experiment in all cases: log2 fold change, soluble protein after heating vs DMSO (PISA); higher = thermal stabilisation; K562 cells, 10 uM, 30 min; active = over 0.2 and 3.5 SD of the protein, either way, in both replicates (recomputed)
[1] = compound: Cc1ccc(NC(=O)c2ccc(CN3CC[C@H](N(C)C)C3)c(C(F)(F)F)c2)cc1Nc1nccc(-c2cncnc2)n1 [bafetinib]
In short: (§1)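 Soluble protein was defined as the supernatant after 21,000xg for 90 min. It came from K562 cells at 2×10^6 cells/mL given 10 μM compound for 30 min, heated in aliquots for 3 min across 48°C-58°C, pooled, and extracted in PBS with 0.5% NP-40 at 4°C, and was quantified by TMTpro 16plex LC-MS/MS with equalised channel sums. Thermal stability against control samples, from duplicates, is reported as log2 fold change.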

[2] = compound: Cc1cccc(CC(=O)N2CCc3c2ccc(-c2cn(C)c4ncnc(N)c24)c3F)n1
In short: as §1

[3] = compound: Cc1cn(-c2cc(NC(=O)c3ccc(C)c(Nc4nccc(-c5cccnc5)n4)c3)cc(C(F)(F)F)c2)cn1 [nilotinib]
In short: as §1

[4] = compound: Cc1nc(Nc2n[nH]c3c2CN(C(=O)N[C@H](CN(C)C)c2ccccc2)C3(C)C)c2sccc2n1
In short: as §1

[5] = compound: Cc1nc(Nc2ncc(C(=O)Nc3c(C)cccc3Cl)s2)cc(N2CCN(CCO)CC2)n1 [dasatinib]
In short: as §1

[6] = compound: Cc1ncc(-c2ccnc(Nc3ccc(S(C)(=O)=O)cc3)n2)n1C(C)C
In short: as §1

[7] = compound: Cn1cc(-c2ccc3c(c2)CCN3C(=O)Cc2cccc(C(F)(F)F)c2)c2c(N)ncnc21
In short: as §1

[8] = compound: Cn1cc(-c2ccc3nnc(C(F)(F)c4ccc5ncccc5c4)n3n2)cn1
In short: as §1

[9] = compound: Cn1cncc1[C@@](N)(c1ccc(Cl)cc1)c1ccc2c(c1)c(-c1cccc(Cl)c1)cc(=O)n2C [tipifarnib]
In short: as §1

[10] = compound: FC(F)(F)c1ccc(/C=C/c2nc(COc3ccc(CCCCn4ccnn4)cc3)co2)cc1 [mubritinib]
In short: as §1

[11] = compound: NC(=O)Nc1cc(-c2cccc(F)c2)sc1C(=O)N[C@H]1CCCNC1
In short: as §1

[12] = compound: NC(=O)c1cnc(N[C@@H]2CCCC[C@@H]2N)nc1Nc1cccc(-n2nccn2)c1
In short: as §1

[13] = compound: NC1(c2ccc(-c3nc4ccn5c(=O)[nH]nc5c4cc3-c3ccccc3)cc2)CCC1
In short: as §1

[14] = compound: NCC(=O)Nc1ccc(-n2nc(C(F)(F)F)cc2-c2ccc3c(ccc4ccccc43)c2)cc1
In short: as §1

[15] = compound: Nc1ccccc1NC(=O)c1ccc(CNC(=O)OCc2cccnc2)cc1 [entinostat]
In short: as §1

[16] = compound: O=C(CCCCCCC(=O)Nc1ccccc1)NO [vorinostat]
In short: as §1

[17] = compound: O=C(CCCCCCNC(=O)c1cnc(N(c2ccccc2)c2ccccc2Cl)nc1)NO [citarinostat]
In short: as §1

[18] = compound: O=C(O)c1ccc2c(c1)nc(Nc1cccc(Cl)c1)c1ccncc12 [silmitasertib]
In short: as §1

[19] = compound: O=C1NC(=O)C(c2cnc3ccccn23)=C1c1cn2c3c(cc(F)cc13)CN(C(=O)N1CCCCC1)CC2
In short: as §1

[20] = compound: c1cc(OCCN2CCCCC2)cc(-c2n[nH]c3ccc(-c4nnc[nH]4)cc23)c1
In short: as §1

Measured: log2 fold change

DHCR24 (UniProt Q15392)
Sequence of UniProt Q15392 (Q15392 whole entry, looked up): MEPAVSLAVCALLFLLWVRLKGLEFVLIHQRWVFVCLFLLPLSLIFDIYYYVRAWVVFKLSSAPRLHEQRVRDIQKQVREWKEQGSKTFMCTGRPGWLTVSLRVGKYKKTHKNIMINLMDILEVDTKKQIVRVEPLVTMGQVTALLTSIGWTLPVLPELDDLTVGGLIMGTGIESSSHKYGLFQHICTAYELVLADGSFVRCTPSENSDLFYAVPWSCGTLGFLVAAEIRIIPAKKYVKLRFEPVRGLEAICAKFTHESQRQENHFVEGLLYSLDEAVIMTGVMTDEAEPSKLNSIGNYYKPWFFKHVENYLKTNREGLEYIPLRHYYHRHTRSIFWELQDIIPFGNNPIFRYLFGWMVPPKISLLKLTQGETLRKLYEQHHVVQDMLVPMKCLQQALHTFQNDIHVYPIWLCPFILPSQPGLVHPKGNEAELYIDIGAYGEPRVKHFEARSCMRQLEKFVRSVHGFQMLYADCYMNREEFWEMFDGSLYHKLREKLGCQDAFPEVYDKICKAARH
active: [1] 1.39 | [20] 1.08
inactive: [2] -0.001 | [3] -0.03 | [4] 0.025 | [5] 0.127 | [6] 0.577 | [7] 0.292 | [8] 0.043 | [9] -0.006 | [10] 0.47 | [11] -0.022 | [12] -0.037 | [13] 0.048 | [14] -0.024 | [15] -0.082 | [16] -0.012 | [17] 0 | [18] -0.018 | [19] 0.041

DNAJB12 (UniProt Q9NXW2)
Sequence of UniProt Q9NXW2 (Q9NXW2 whole entry, looked up): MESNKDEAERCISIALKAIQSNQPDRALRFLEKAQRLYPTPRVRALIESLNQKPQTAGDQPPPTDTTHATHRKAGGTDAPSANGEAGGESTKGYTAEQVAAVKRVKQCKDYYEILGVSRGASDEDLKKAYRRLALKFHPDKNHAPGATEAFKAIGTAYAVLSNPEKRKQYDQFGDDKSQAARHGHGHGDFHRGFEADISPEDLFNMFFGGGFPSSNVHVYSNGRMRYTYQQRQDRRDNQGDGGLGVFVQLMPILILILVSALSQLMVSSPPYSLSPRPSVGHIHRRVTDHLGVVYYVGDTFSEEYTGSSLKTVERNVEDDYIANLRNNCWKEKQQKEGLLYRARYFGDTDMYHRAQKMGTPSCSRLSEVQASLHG
inactive: [1] -0.057 | [2] 0.007 | [3] -0.158 | [4] 0.041 | [5] -0.068 | [6] 0.015 | [7] -0.04 | [8] -0.039 | [9] 0.016 | [10] 0.01 | [11] -0.03 | [12] -0.018 | [13] -0.048 | [14] -0.029 | [15] 0.001 | [16] 0.027 | [17] 0.027 | [18] 0.079 | [19] -0.038 | [20] 0.002

EXOC6 (UniProt Q8TAG9)
inactive: [1] -0.013 | [2] 0.036 | [3] -0.013 | [4] -0.196 | [5] -0.22 | [6] -0.013 | [7] 0.042 | [8] 0.028 | [9] -0.076 | [10] 0.07 | [11] -0.052 | [12] -0.091 | [13] -0.258 | [14] -0.078 | [15] 0.045 | [17] 0.023 | [18] 0.049 | [19] 0.03 | [20] 0.007
active: [16] 0.324

DPP8 (UniProt Q6V1X1)
Sequence of UniProt Q6V1X1 (Q6V1X1 whole entry, looked up): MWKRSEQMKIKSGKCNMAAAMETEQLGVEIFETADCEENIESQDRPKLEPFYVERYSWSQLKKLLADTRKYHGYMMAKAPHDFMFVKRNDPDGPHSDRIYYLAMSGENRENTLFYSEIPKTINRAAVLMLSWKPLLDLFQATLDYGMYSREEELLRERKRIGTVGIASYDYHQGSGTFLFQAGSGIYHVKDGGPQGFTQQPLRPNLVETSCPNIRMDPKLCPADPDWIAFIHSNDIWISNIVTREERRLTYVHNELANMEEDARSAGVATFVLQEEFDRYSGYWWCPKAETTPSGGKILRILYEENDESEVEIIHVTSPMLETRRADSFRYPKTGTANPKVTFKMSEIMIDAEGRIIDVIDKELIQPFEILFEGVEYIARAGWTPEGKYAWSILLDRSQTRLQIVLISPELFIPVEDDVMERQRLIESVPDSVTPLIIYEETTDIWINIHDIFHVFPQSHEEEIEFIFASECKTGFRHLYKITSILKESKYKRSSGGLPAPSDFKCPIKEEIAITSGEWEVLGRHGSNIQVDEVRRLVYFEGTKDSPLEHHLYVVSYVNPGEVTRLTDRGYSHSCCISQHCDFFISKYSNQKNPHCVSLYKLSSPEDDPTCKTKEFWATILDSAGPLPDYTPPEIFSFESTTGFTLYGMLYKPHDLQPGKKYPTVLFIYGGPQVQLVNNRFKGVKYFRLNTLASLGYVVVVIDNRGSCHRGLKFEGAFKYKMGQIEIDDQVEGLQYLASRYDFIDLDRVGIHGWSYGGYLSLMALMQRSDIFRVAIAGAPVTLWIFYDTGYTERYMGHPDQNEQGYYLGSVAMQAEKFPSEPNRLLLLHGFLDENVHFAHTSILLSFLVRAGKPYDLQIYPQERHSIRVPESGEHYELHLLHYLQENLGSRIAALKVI
active: [17] -0.325
inactive: [1] -0.054 | [2] -0.035 | [3] 0.027 | [4] -0.019 | [5] 0.014 | [6] -0.001 | [7] 0.048 | [8] 0.054 | [9] 0.065 | [10] 0.036 | [11] -0.243 | [12] -0.126 | [13] -0.04 | [14] -0.079 | [15] -0.124 | [16] -0.021 | [18] 0.063 | [19] -0.114 | [20] 0.219

EED, A0A5F9ZI63
inactive: [1] 0.019 | [2] -0.024 | [3] -0.027 | [4] 0.043 | [5] 0.015 | [6] -0.025 | [7] -0.076 | [8] -0.029 | [9] -0.014 | [10] -0.066 | [11] 0.03 | [12] 0.053 | [13] 0.037 | [14] -0.029 | [15] -0.039 | [16] 0.021 | [17] 0.098 | [18] 0.078 | [19] 0.065 | [20] -0.078

FAM114A2 (UniProt Q9NRY5)
inactive: [1] -0.094 | [2] 0.025 | [3] -0.035 | [4] -0.032 | [5] -0.083 | [6] 0.004 | [7] 0.001 | [8] 0.019 | [9] -0.002 | [10] 0.055 | [11] 0.023 | [12] -0.089 | [13] -0.151 | [14] -0.062 | [15] 0.051 | [16] 0.034 | [17] 0.05 | [18] 0.02 | [19] -0.016 | [20] -0.013

DNAJC7 (UniProt Q99615)
Sequence of UniProt Q99615 (Q99615 whole entry, looked up): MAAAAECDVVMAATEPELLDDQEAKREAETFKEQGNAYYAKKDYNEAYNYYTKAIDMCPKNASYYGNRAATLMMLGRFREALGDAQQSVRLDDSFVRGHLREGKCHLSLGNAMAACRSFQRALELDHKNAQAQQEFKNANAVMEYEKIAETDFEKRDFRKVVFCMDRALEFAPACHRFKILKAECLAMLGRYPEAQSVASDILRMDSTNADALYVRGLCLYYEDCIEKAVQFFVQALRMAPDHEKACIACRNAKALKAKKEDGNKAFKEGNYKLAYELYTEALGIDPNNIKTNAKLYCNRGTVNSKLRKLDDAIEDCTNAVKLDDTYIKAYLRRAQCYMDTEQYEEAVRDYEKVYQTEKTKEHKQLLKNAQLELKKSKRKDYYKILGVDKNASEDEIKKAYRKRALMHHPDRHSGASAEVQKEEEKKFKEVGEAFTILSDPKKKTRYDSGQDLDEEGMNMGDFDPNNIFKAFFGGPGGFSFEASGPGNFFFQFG
inactive: [1] -0.047 | [2] 0.031 | [3] -0.107 | [4] -0.048 | [5] -0.136 | [6] 0.024 | [7] 0.068 | [8] 0.058 | [9] -0.012 | [10] 0.037 | [11] -0.067 | [12] -0.029 | [13] -0.204 | [14] -0.071 | [15] 0.05 | [16] 0.043 | [17] 0.071 | [18] 0.001 | [19] -0.03 | [20] -0.001

DHX36 (UniProt Q9H2U1)
Sequence of UniProt Q9H2U1 (Q9H2U1 whole entry, looked up): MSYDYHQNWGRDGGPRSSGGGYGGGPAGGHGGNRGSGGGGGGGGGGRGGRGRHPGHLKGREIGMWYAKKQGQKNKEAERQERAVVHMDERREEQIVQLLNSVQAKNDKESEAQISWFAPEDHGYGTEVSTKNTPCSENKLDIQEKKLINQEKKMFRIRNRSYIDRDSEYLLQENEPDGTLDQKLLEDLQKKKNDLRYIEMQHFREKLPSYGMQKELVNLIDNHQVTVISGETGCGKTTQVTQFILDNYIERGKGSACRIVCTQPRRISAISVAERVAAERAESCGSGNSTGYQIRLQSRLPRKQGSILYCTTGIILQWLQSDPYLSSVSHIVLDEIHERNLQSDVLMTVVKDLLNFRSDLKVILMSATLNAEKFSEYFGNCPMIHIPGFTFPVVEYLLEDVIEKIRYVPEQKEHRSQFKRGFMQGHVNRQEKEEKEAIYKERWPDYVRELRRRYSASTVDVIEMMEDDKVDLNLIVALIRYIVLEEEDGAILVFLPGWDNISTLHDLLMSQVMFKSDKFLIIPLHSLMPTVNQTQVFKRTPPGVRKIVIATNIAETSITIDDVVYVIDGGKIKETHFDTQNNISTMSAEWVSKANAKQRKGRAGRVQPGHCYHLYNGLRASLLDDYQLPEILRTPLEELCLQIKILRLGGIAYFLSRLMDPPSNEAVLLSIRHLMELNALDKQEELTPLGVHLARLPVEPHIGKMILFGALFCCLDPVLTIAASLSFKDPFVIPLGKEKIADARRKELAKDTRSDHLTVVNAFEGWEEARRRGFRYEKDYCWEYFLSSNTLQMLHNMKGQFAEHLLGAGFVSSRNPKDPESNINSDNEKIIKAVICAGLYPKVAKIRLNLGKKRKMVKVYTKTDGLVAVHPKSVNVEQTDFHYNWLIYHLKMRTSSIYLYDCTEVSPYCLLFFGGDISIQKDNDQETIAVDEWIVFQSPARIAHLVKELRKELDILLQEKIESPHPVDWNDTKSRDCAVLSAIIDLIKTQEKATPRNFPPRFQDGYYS
inactive: [1] 0.065 | [2] 0.015 | [3] -0.066 | [4] 0.052 | [5] -0.01 | [6] 0.045 | [7] -0.076 | [8] -0.059 | [9] 0.002 | [10] -0.128 | [11] 0 | [12] 0.025 | [13] -0.028 | [14] 0.056 | [15] -0.003 | [16] -0.028 | [17] 0.014 | [18] 0.009 | [19] 0.11
active: [20] -0.283

EIF4G1 isoform 8 (UniProt Q04637)
inactive: [1] -0.002 | [2] 0.046 | [3] -0.223 | [4] -0.11 | [5] -0.157 | [6] -0.17 | [7] -0.155 | [8] -0.117 | [9] -0.083 | [10] -0.071 | [11] -0.104 | [12] -0.273 | [13] -0.154 | [14] -0.106 | [15] 0.185 | [16] 0.116 | [17] 0.058 | [18] -0.045 | [19] 0.194 | [20] -0.269

DDX39A (UniProt O00148)
Sequence of UniProt O00148 (O00148 whole entry, looked up): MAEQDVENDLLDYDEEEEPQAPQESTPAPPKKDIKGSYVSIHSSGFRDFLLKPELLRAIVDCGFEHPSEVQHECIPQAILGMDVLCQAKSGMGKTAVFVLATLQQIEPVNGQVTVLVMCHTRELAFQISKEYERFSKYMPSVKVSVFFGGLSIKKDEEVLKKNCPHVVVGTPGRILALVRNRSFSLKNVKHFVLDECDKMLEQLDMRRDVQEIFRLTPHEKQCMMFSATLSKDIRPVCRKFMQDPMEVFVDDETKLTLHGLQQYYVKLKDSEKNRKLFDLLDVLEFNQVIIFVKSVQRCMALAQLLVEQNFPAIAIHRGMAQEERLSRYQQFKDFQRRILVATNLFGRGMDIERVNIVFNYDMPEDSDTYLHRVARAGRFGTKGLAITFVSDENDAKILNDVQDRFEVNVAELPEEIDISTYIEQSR
active: [4] -0.278
inactive: [1] 0.001 | [2] 0.014 | [3] -0.017 | [5] -0.134 | [6] -0.218 | [7] -0.018 | [8] -0.007 | [9] 0.079 | [10] -0.182 | [11] -0.067 | [12] -0.04 | [13] 0.057 | [14] -0.042 | [15] -0.003 | [16] 0.048 | [17] -0.006 | [18] -0.011 | [19] -0.107 | [20] -0.233

CUX1 isoform 2 (UniProt Q13948)
active: [15] 0.343
inactive: [1] 0.051 | [2] 0.042 | [3] -0.001 | [4] -0.029 | [5] -0.084 | [6] 0.078 | [7] 0.072 | [8] 0.063 | [9] 0.062 | [10] 0.007 | [11] -0.027 | [12] -0.031 | [13] -0.033 | [14] -0.026 | [16] 0.076 | [17] 0.137 | [18] -0.016 | [19] -0.047 | [20] -0.03

ETNK1 (UniProt Q9HBU6)
Sequence of UniProt Q9HBU6 (Q9HBU6 whole entry, looked up): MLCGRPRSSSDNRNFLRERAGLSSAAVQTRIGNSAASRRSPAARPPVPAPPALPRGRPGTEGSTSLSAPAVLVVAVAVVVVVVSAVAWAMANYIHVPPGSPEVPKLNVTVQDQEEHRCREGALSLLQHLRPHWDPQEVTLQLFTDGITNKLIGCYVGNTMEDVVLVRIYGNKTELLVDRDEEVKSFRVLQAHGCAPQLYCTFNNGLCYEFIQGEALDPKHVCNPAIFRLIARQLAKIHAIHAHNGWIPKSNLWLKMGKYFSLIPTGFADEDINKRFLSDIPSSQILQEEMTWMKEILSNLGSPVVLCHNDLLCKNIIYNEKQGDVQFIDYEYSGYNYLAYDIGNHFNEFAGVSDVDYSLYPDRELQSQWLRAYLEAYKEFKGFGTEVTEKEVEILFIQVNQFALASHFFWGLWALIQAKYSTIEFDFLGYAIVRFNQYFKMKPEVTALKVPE
inactive: [1] -0.042 | [2] 0.037 | [3] -0.043 | [4] 0.08 | [5] -0.07 | [6] 0.06 | [7] 0.026 | [8] 0.008 | [9] -0.183 | [10] 0.036 | [12] 0.011 | [13] -0.144 | [14] -0.057 | [15] 0.089 | [16] -0.01 | [17] 0.019 | [18] 0.041 | [19] 0.208 | [20] -0.084
active: [11] 0.25

DMAC1 (UniProt Q96GE9)
inactive: [1] -0.138 | [2] -0.047 | [3] -0.083 | [4] 0.067 | [5] 0.118 | [6] -0.007 | [7] -0.014 | [8] 0.095 | [9] -0.156 | [10] 0.085 | [11] 0.136 | [12] 0.031 | [13] 0.015 | [14] -0.07 | [15] -0.004 | [16] 0.019 | [17] -0.003 | [18] -0.185 | [19] -0.427 | [20] 0.113

EEF1G isoform 2 (UniProt P26641)
Sequence of UniProt P26641 (P26641 whole entry, looked up): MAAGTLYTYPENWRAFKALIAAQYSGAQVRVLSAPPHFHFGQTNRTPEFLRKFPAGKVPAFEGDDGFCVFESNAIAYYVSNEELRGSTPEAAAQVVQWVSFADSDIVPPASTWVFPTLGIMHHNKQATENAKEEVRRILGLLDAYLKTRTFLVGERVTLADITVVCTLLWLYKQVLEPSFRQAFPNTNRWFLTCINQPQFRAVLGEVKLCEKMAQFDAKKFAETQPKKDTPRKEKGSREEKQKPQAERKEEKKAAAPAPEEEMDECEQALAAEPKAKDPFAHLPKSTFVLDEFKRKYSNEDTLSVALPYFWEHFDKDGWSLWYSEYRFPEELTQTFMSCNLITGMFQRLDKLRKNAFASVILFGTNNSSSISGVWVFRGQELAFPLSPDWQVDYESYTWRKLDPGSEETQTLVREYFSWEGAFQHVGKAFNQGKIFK
inactive: [1] 0.033 | [2] 0.083 | [3] -0.034 | [4] -0.03 | [5] -0.032 | [6] 0.045 | [7] -0.03 | [8] -0.05 | [9] -0.124 | [10] 0.028 | [11] -0.005 | [12] -0.039 | [13] -0.1 | [14] 0.011 | [15] 0.036 | [16] 0.059 | [17] 0.035 | [18] 0.014 | [19] 0.003 | [20] -0.046

CTU1 (UniProt Q7Z7A3)
Sequence of UniProt Q7Z7A3 (Q7Z7A3 whole entry, looked up): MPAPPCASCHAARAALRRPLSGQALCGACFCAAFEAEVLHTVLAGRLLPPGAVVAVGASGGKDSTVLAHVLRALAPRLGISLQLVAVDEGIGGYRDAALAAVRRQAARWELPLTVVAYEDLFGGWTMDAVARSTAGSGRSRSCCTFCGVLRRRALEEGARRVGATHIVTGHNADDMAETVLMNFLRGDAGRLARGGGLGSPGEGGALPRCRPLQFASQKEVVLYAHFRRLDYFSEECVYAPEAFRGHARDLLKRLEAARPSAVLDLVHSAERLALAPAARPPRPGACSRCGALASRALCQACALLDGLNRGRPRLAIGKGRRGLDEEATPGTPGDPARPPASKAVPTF
inactive: [1] -0.024 | [2] 0.067 | [3] -0.062 | [4] -0.03 | [5] -0.145 | [6] -0.03 | [7] 0.035 | [8] 0.02 | [9] -0.043 | [10] 0.067 | [11] 0.038 | [12] -0.015 | [13] -0.199 | [14] -0.142 | [15] 0.023 | [16] 0.075 | [17] 0.049 | [18] 0.021 | [19] 0 | [20] 0.008

F5 (UniProt P12259)
inactive: [1] -0.076 | [2] -0.02 | [3] 0.021 | [4] 0.019 | [5] 0.05 | [6] 0.023 | [7] 0.072 | [8] 0.111 | [9] 0.153 | [10] -0.089 | [11] -0.095 | [12] -0.08 | [13] 0.048 | [14] -0.024 | [15] -0.045 | [16] -0.016 | [17] -0.019 | [18] 0.127 | [19] 0.084 | [20] 0.002
